Experimental data reported in the supplement of paper PMC8728848.
Shown is part of a subset that was picked to be rich in the strongest signals.

Legend:
Test in all cases: glycan array binding signal (z-score within array); higher = stronger binding
Conditions in all cases: glycan notation: IUPAC condensed, linker removed
[1] = molecular target: Man(a1-3)[Man(a1-6)]Man(a1-6)[Man(a1-3)]Man(b1-4)GlcNAc(b1-4)GlcNAc
Outline: (§1)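 Arrays were curated from the Consortium for Functional Glycomics database, 3228 in total, and kept only where the protein sequence was available. Binding is expressed as a within-array Z-score. This score was averaged across arrays of the same protein sequence at different concentrations or buffers and across linkers, and negative values can be read as non-binding.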

[2] = molecular target: Neu5Ac(a2-3)Gal(b1-3)GlcNAc(b1-3)GalNAc
Outline: as §1

[3] = molecular target: Neu5Ac(a2-3)Gal(b1-4)GlcNAc(b1-2)Man(a1-3)[Neu5Ac(a2-3)Gal(b1-4)GlcNAc(b1-2)Man(a1-6)]Man(b1-4)GlcNAc(b1-4)GlcNAc
Outline: as §1

[4] = molecular target: Neu5Ac(a2-3)Gal(b1-4)GlcNAc(b1-2)Man(a1-3)[Neu5Ac(a2-3)Gal(b1-4)GlcNAc(b1-2)Man(a1-6)]Man(b1-4)GlcNAc(b1-4)[Fuc(a1-6)]GlcNAc
Outline: as §1

[5] = molecular target: Neu5Ac(a2-3)Gal(b1-4)GlcNAc(b1-3)Gal(b1-4)GlcNAc(b1-2)Man(a1-3)[Neu5Ac(a2-3)Gal(b1-4)GlcNAc(b1-3)Gal(b1-4)GlcNAc(b1-2)Man(a1-6)]Man(b1-4)GlcNAc(b1-4)GlcNAc
Outline: as §1

[6] = molecular target: Neu5Ac(a2-3)Gal(b1-4)GlcNAc(b1-3)Gal(b1-4)GlcNAc(b1-3)GalNAc
Outline: as §1

[7] = molecular target: Neu5Ac(a2-3)Gal(b1-4)GlcNAc(b1-3)[Neu5Ac(a2-3)Gal(b1-4)GlcNAc(b1-6)]GalNAc
Outline: as §1

[8] = molecular target: Neu5Ac(a2-3)Gal(b1-4)[Fuc(a1-3)]GlcNAc(b1-3)Gal(b1-4)GlcNAc
Outline: as §1

[9] = molecular target: Neu5Ac(a2-3)Gal(b1-4)[Fuc(a1-3)]GlcNAc(b1-3)GalNAc
Outline: as §1

[10] = molecular target: Neu5Ac(a2-3)[GalNAc(b1-4)]Gal(b1-4)GlcNAc
Outline: as §1

[11] = molecular target: Neu5Ac(a2-6)Gal(b1-4)GlcNAc(b1-2)Man(a1-3)Man(b1-4)GlcNAc(b1-4)GlcNAc
Outline: as §1

[12] = molecular target: Neu5Ac(a2-6)Gal(b1-4)GlcNAc(b1-2)Man(a1-3)[Man(a1-6)]Man(b1-4)GlcNAc(b1-4)GlcNAc
Outline: as §1

[13] = molecular target: Neu5Ac(a2-6)Gal(b1-4)GlcNAc(b1-2)Man(a1-3)[Neu5Ac(a2-3)Gal(b1-4)GlcNAc(b1-2)Man(a1-6)]Man(b1-4)GlcNAc(b1-4)GlcNAc
Outline: as §1

[14] = molecular target: Neu5Ac(a2-6)Gal(b1-4)GlcNAc(b1-2)Man(a1-3)[Neu5Ac(a2-6)Gal(b1-4)GlcNAc(b1-2)Man(a1-6)]Man(b1-4)GlcNAc(b1-4)[Fuc(a1-6)]GlcNAc
Outline: as §1

[15] = molecular target: Neu5Ac(a2-6)Gal(b1-4)GlcNAc(b1-2)Man(a1-6)Man(b1-4)GlcNAc(b1-4)GlcNAc
Outline: as §1

[16] = molecular target: Neu5Ac(a2-6)Gal(b1-4)GlcNAc(b1-2)Man(a1-6)[Gal(b1-4)GlcNAc(b1-2)Man(a1-3)]Man(b1-4)GlcNAc(b1-4)GlcNAc
Outline: as §1

[17] = molecular target: Neu5Ac(a2-6)Gal(b1-4)GlcNAc(b1-2)Man(a1-6)[GlcNAc(b1-2)Man(a1-3)]Man(b1-4)GlcNAc(b1-4)GlcNAc
Outline: as §1

[18] = molecular target: Neu5Ac(a2-6)Gal(b1-4)GlcNAc(b1-2)Man(a1-6)[Man(a1-3)]Man(b1-4)GlcNAc(b1-4)GlcNAc
Outline: as §1

[19] = molecular target: Neu5Ac(a2-6)Gal(b1-4)GlcNAc(b1-3)Gal(b1-4)GlcNAc(b1-3)[Neu5Ac(a2-6)Gal(b1-4)GlcNAc(b1-3)Gal(b1-4)GlcNAc(b1-6)]GalNAc
Outline: as §1

[20] = molecular target: Neu5Ac(a2-6)Gal(b1-4)GlcNAc(b1-3)Gal(b1-4)[Fuc(a1-3)]GlcNAc(b1-3)Gal(b1-4)[Fuc(a1-3)]GlcNAc
Outline: as §1

[21] = molecular target: Neu5Ac(a2-6)Gal(b1-4)GlcNAc(b1-3)[Neu5Ac(a2-6)Gal(b1-4)GlcNAc(b1-6)]GalNAc
Outline: as §1

[22] = molecular target: Neu5Ac(a2-6)Gal(b1-4)GlcNAc(b1-6)GalNAc
Outline: as §1

[23] = molecular target: Neu5Ac(a2-6)GlcNAc(b1-4)GlcNAc(b1-4)GlcNAc
Outline: as §1

[24] = molecular target: Neu5Ac(a2-8)Neu5Ac(a2-3)[Gal(b1-3)GalNAc(b1-4)]Gal(b1-4)Glc
Outline: as §1

[25] = molecular target: Neu5Gc(a2-3)Gal(b1-4)GlcNAc(b1-3)Gal(b1-4)GlcNAc(b1-2)Man(a1-3)[Neu5Gc(a2-3)Gal(b1-4)GlcNAc(b1-3)Gal(b1-4)GlcNAc(b1-2)Man(a1-6)]Man(b1-4)GlcNAc(b1-4)GlcNAc
Outline: as §1

B1: SialidaseA (Arthrobacter ureafaciens) (protein)
chain: MRSNSTSAPSLVRRAATGVLTCAVSIGLLAGLGLPAQAAPTPPNSPTLPPGSFSETNLAADRTAANFFYRIPALTYLGNDVVLAAWDGRPGSAADAPNPNSIVQRRSTDGGKTWGPVQVIAAGHVADASGPRYGYSDPSYIYDAEANKVFAFFVYSKDQGFGGSQFGNDDADRNVISSAVIESSDAGVTWSQPRLITSVTKPGTSKTNPAAGDVRSNFASSGEGIQLKYGPHKGRLIQQYAGDVRQADGSNKIQAYSVYSDDHGVTWHKGANVGDRMDENKTVELSDGRVLLNSRDNANRGYRKVAVSTDGGATYGPVSQDTELPDPANNGAIARMFPNAAQGSADAKKLIFTNANSKTGRENVSARVSCDDGETWPGVRTIRSGFSAYSTVTRLADGKFGVLYEGNYTDNMPFATFDDAWLNYVCAPLAVPAVNIAPSATQEVPVTVTNQEATTLSGATATVYTPSGWSATTVPVPDVAPGASVTVTVALTAPADASGPRSLNAAFTTADGRVSQFTFTATTPVAPQVGLTITGSAPARDVAANPYQAGDVLGYTLNVKSTANVAANSVPLTGTFDSGFLPPAAPNCRYNNLAAGASYNCTTAKHTITAADMERGYFVPEATFSITSTTTPSLTKTVQFTGAAVALRDGLISADISGARTDVGRDLATRPYAAGELVPYAFTVKNTSPFVEQVVPTAGNFSPFLPAGAGNCRYLSLPAGQSYECATPRHAVTAEEVEQGFFVPDTTWEVSAAGQSTRTYRINGGEVDLLVRDAALSATVVAEWKDADGDRFASAGDPVTFTYTVGNAGNVALTGLEAPDAGISLPFLAPGDTATATREHVLTAADVAGGSLAASAFEATARNGSKEVTATAEGQPLELKVQPAQPSKEPELTVQDLEDQTPPFDLGTAFKYRTGQKVSLAGLEYGQWYYVYLNKTGYRLGWMFPTTGDTVEFILPPEVRNGRDDVVVLDKDGRRVSFDRLQVTPKGEKI
- glycan array binding signal (z-score) [1]: -0.278
- glycan array binding signal (z-score) [2]: -0.321
- glycan array binding signal (z-score) [3]: -0.915
- glycan array binding signal (z-score) [4]: 3.28
- glycan array binding signal (z-score) [5]: 0.256
- glycan array binding signal (z-score) [6]: -0.013
- glycan array binding signal (z-score) [7]: 1.16
- glycan array binding signal (z-score) [8]: 2.56
- glycan array binding signal (z-score) [9]: 1.91
- glycan array binding signal (z-score) [10]: 0.486
- glycan array binding signal (z-score) [11]: 3.4
- glycan array binding signal (z-score) [12]: 3.4
- glycan array binding signal (z-score) [13]: 2.86
- glycan array binding signal (z-score) [14]: 3.44
- glycan array binding signal (z-score) [15]: 3.28
- glycan array binding signal (z-score) [16]: 3.95
- glycan array binding signal (z-score) [17]: 3.32
- glycan array binding signal (z-score) [18]: 3.29
- glycan array binding signal (z-score) [19]: 3.49
- glycan array binding signal (z-score) [20]: 3.65
- glycan array binding signal (z-score) [21]: 3.9
- glycan array binding signal (z-score) [22]: -0.534
- glycan array binding signal (z-score) [23]: -0.274
- glycan array binding signal (z-score) [24]: -0.131
- glycan array binding signal (z-score) [25]: 1.3
